# Measurements as given in PubChem BioAssay AID1159580 (chemical genetic matrix, 2015).
# Screen size: about 5,500 compounds; about 2,000 (36%) were called active. Another 18% or so got no clear call; they are omitted. The list shows a part of the results. A number with no mark means an inactive call. No stated cut-off is given here; in the data, active means normalized growth mostly below about 0.91 (no sharp cut-off); inconclusive means no clear call, values can overlap the other calls; inactive means mostly above about 0.92.
# Experiment: chemical genetic growth profiling, strain panel (AID 1159580);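 further: tested at 20 µM; growth read once vehicle control cultures reached saturation at 30 °C; 1 = growth at the plate median or of vehicle wells; lower values mean less growth of the strain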
# Settings: S. cerevisiae deletion strains, growth OD
# [1] = locus YAR019C, strain CDC15, active compounds read low
# [2] = locus YBL105C, strain PKC1, active compounds read low
# [3] = locus YBR135W, strain CKS1, active compounds read low
# [4] = locus YBR136W, strain MEC1, active compounds read low
# [5] = locus YBR160W, strain CDC28, active compounds read low
# [6] = locus YDL017W, strain CDC7, active compounds read low
# [7] = locus YDL028C, strain MPS1, active compounds read low
# [8] = locus YDL101C, strain DUN1, active compounds read low
# [9] = locus YDL108W, strain KIN28, active compounds read low
# [10] = locus YDL132W, strain cdc53, active compounds read low
# [11] = locus YDL214C, strain PRR2, active compounds read low
# [12] = locus YDR052C, strain DBF4, active compounds read low
# [13] = locus YDR054C, strain cdc34, active compounds read low
# [14] = locus YDR226W, strain ADK1, active compounds read low
# [15] = locus YDR477W, strain SNF1, active compounds read low
# [16] = locus YER123W, strain YCK3, active compounds read low
# [17] = locus YER133W, strain GLC7, active compounds read low
# [18] = locus YFL009W, strain cdc4, active compounds read low
# [19] = locus YFL029C, strain CAK1, active compounds read low
# [20] = locus YFR003C, strain YPI1, active compounds read low
# [21] = locus YFR019W, strain FAB1, active compounds read low
# [22] = locus YFR028C, strain CDC14, active compounds read low
# [23] = locus YGR040W, strain KSS1, active compounds read low
# [24] = locus YGR052W, strain FMP48, active compounds read low
# [25] = locus YGR092W, strain DBF2, active compounds read low
# [26] = locus YHR030C, strain SLT2, active compounds read low
# [27] = locus YHR079C, strain IRE1, active compounds read low
# [28] = locus YHR082C, strain KSP1, active compounds read low
# [29] = locus YHR205W, strain SCH9, active compounds read low
# [30] = locus YIL147C, strain SLN1, active compounds read low
# [31] = locus YJL095W, strain BCK1, active compounds read low
# [32] = locus YJL128C, strain PBS2, active compounds read low
# [33] = locus YJL157C, strain FAR1, active compounds read low
# [34] = locus YJR016C, strain ILV3, active compounds read low
# [35] = locus YJR066W, strain TOR1 (second series), active compounds read low
# [36] = locus YJR066W, strain TOR1, active compounds read low
# [37] = locus YKL048C, strain ELM1, active compounds read low
# [38] = locus YKL067W, strain YNK1, active compounds read low
# [39] = locus YKL101W, strain HSL1, active compounds read low
# [40] = locus YKL193C, strain SDS22, active compounds read low
# [41] = locus YKL203C, strain TOR2, active compounds read low
# [42] = locus YLR113W, strain HOG1, active compounds read low
# [43] = locus YLR133W, strain CKI1, active compounds read low
# [44] = locus YLR403W, strain SFP1, active compounds read low
# [45] = locus YML070W, strain DAK1, active compounds read low
# [46] = locus YMR001C, strain CDC5, active compounds read low
# [47] = locus YMR205C, strain PFK2 (second series), active compounds read low
# [48] = locus YMR277W, strain FCP1, active compounds read low
# [49] = locus YNL006W, strain LST8, active compounds read low
# [50] = locus YNL020C, strain ARK1, active compounds read low
# [51] = locus YNL161W, strain CBK1, active compounds read low
# [52] = locus YNL183C, strain NPR1, active compounds read low
# [53] = locus YNL207W, strain RIO2, active compounds read low
# [54] = locus YNL222W, strain SSU72, active compounds read low
# [55] = locus YNL307C, strain MCK1 (second series), active compounds read low
# [56] = locus YOL078W, strain AVO1, active compounds read low
# [57] = locus YOL136C, strain PFK27, active compounds read low
# [58] = locus YOR061W, strain CKA2, active compounds read low
# [59] = locus YOR119C, strain RIO1, active compounds read low
# [60] = locus YOR231W, strain MKK1, active compounds read low
# [61] = locus YOR329C, strain SCD5, active compounds read low
# [62] = locus YPL031C, strain PHO85, active compounds read low
# [63] = locus YPL153C, strain RAD53, active compounds read low
# [64] = locus YPL204W, strain HRR25, active compounds read low
# [65] = locus YPL209C, strain IPL1, active compounds read low
# [66] = locus YPL256C, strain CLN2, active compounds read low
# [67] = locus YPR025C, strain CCL1, active compounds read low
# [68] = locus YPR106W, strain ISR1, active compounds read low
# [69] = locus YPR111W, strain DBF20, active compounds read low
# [70] = strain NNK1, active compounds read low
# [71] = strain TSCII, active compounds read low
structure (smiles),measurement,setting,value
CN(C)CCCCSC(=N)N,normalized growth,"locus YAL013W, strain DEP1, active compounds read low",1.04
same,normalized growth,"locus YAL040C, strain CLN3, active compounds read low",0.998
same,normalized growth,"locus YCL061C, strain MRC1 (second series), active compounds read low",1.02
same,normalized growth,"locus YDR150W, strain NUM1, active compounds read low",1.01
same,normalized growth,"locus YDR363W, strain ESC2, active compounds read low",1.02
same,normalized growth,"locus YER002W, strain NOP16, active compounds read low",0.985
same,normalized growth,"locus YJR075W, strain HOC1, active compounds read low",1.04
same,normalized growth,"locus YMR307W, strain GAS1, active compounds read low",1.01
same,normalized growth,"locus YNL128W, strain TEP1, active compounds read low",0.999
same,normalized growth,"locus YNL175C, strain NOP13, active compounds read low",0.995
same,normalized growth,"locus YNL197C, strain WHI3, active compounds read low",0.992
same,normalized growth,"locus YNL224C, strain SQS1, active compounds read low",1
same,normalized growth,"locus YOR083W, strain WHI5 (second series), active compounds read low",1.01
C/C(=N/NC(N)=S)c1ccc(Oc2c(Cl)cncc2Cl)cc1,normalized growth,[1],0.997
same,normalized growth,[2],0.993
same,normalized growth,[3],0.983
same,normalized growth,[4],0.986
same,normalized growth,[5],0.989
same,normalized growth,[6],0.987
same,normalized growth,[7],0.992
same,normalized growth,[8],0.988
same,normalized growth,[9],0.987
same,normalized growth,[10],0.994
same,normalized growth,[11],1.01
same,normalized growth,[12],0.989
same,normalized growth,[13],0.978
same,normalized growth,[14],0.988
same,normalized growth,[15],0.999
same,normalized growth,[16],0.989
same,normalized growth,[17],0.969
same,normalized growth,[18],0.983
same,normalized growth,[19],1
same,normalized growth,[20],0.991
same,normalized growth,[21],0.99
same,normalized growth,[22],0.993
same,normalized growth,[23],0.989
same,normalized growth,[24],1.06
same,normalized growth,[25],0.97
same,normalized growth,[26],1.05
same,normalized growth,[27],0.932
same,normalized growth,[28],1.24
same,normalized growth,[29],1.07
same,normalized growth,[30],0.984
same,normalized growth,[31],0.944
same,normalized growth,[32],1.02
same,normalized growth,[33],0.993
same,normalized growth,[34],0.995
same,normalized growth,[35],0.953
same,normalized growth,[36],1.2
same,normalized growth,[37],1.03
same,normalized growth,[38],1.02
same,normalized growth,[39],1.03
same,normalized growth,[40],0.991
same,normalized growth,[41],1.06
same,normalized growth,[42],1.01
same,normalized growth,[43],1.01
same,normalized growth,[44],0.97
same,normalized growth,[45],1.01
same,normalized growth,[46],0.989
same,normalized growth,[47],1.03
same,normalized growth,[48],0.997
same,normalized growth,[49],0.993
same,normalized growth,[50],1.01
same,normalized growth,[51],1
same,normalized growth,[52],0.996
same,normalized growth,[53],0.995
same,normalized growth,[54],0.998
same,normalized growth,[55],1
same,normalized growth,[56],0.998
same,normalized growth,[57],1.02
same,normalized growth,[58],0.994
same,normalized growth,[59],1.02
same,normalized growth,[60],0.973
same,normalized growth,[61],0.991
same,normalized growth,[62],0.983
same,normalized growth,[63],0.953
same,normalized growth,[64],0.972
same,normalized growth,[65],0.998
same,normalized growth,[66],0.99
same,normalized growth,[67],0.988
same,normalized growth,[68],1
same,normalized growth,[69],1.02
same,normalized growth,[70],1.03
same,normalized growth,[71],0.994
COc1ccc(NC(=O)O/N=C(/N)c2ccc(Oc3c(Cl)cncc3Cl)cc2)cc1,normalized growth,[1],0.966
same,normalized growth,[2],0.974
same,normalized growth,[3],0.975
same,normalized growth,[4],0.982
same,normalized growth,[5],0.976
same,normalized growth,[6],0.98
same,normalized growth,[7],0.987
same,normalized growth,[8],0.969
same,normalized growth,[9],0.99
same,normalized growth,[10],0.966
same,normalized growth,[11],0.825
same,normalized growth,[12],0.986
same,normalized growth,[13],0.959
same,normalized growth,[14],0.965
same,normalized growth,[15],0.758
same,normalized growth,[16],0.575 (active)
same,normalized growth,[17],0.751
same,normalized growth,[18],0.963
same,normalized growth,[19],0.971
same,normalized growth,[20],0.972
same,normalized growth,[21],0.527 (active)
same,normalized growth,[22],0.963
same,normalized growth,[23],0.751
same,normalized growth,[24],0.694
same,normalized growth,[25],0.706
same,normalized growth,[26],0.71 (active)
same,normalized growth,[27],0.618
same,normalized growth,[28],0.805
same,normalized growth,[29],0.743
same,normalized growth,[30],0.963
same,normalized growth,[31],0.578
same,normalized growth,[32],0.971
same,normalized growth,[33],0.805
same,normalized growth,[34],0.975
same,normalized growth,[35],0.572 (active)
same,normalized growth,[36],0.69
same,normalized growth,[37],0.95
same,normalized growth,[38],0.866
same,normalized growth,[39],0.881
same,normalized growth,[40],0.97
same,normalized growth,[41],0.806
same,normalized growth,[42],0.604 (active)
same,normalized growth,[43],0.825
same,normalized growth,[44],0.756
same,normalized growth,[45],0.804
same,normalized growth,[46],0.958
same,normalized growth,[47],0.898
same,normalized growth,[48],0.977
same,normalized growth,[49],0.981
same,normalized growth,[50],0.856
same,normalized growth,[51],0.962
same,normalized growth,[52],0.593
same,normalized growth,[53],0.957
same,normalized growth,[54],0.965
same,normalized growth,[55],0.745
same,normalized growth,[56],0.973
same,normalized growth,[57],0.793
same,normalized growth,[58],0.87
same,normalized growth,[59],0.781
same,normalized growth,[60],0.661
same,normalized growth,[61],0.971
same,normalized growth,[62],0.726
same,normalized growth,[63],0.728
same,normalized growth,[64],0.676
same,normalized growth,[65],0.963
same,normalized growth,[66],0.676 (active)
same,normalized growth,[67],0.965
same,normalized growth,[68],0.98
same,normalized growth,[69],1
same,normalized growth,[70],1
same,normalized growth,[71],0.975
